Mtb UGM inh – blocks M. tuberculosis UGM enzyme. P9WIQ1. purified UGM, fluorescence polarization probe displacement. inhibition, % at 10 µM. hit rate 0.06% among 320,000. AID 504406; in the data active = inhibition above about 10%, passing the limit was not always enough
BioA inh – inhibitors of Mycobacterium tuberculosis BioA enzyme | purified M. tuberculosis BioA enzyme, plate reader | inhibition, % at 9.99 µM | hit rate 0.096% among 360,000 | AID 602481; in the data active = inhibition above about 40%
FadD28 binding – M. tuberculosis FadD28 bisubstrate binding inhibition; FadD28 bisubstrate probe binding, fluorescence polarization; inhibition, % at 12.5 µM; hit rate 0.22% among 360,000; AID 588549; in the data active = inhibition above about 8.5%, passing the limit was not always enough
RecA intein inh – inhibitors of M. tuberculosis RecA intein splicing; AID 2221; inhibition, % (test concentration not listed); cell-free RecA intein splicing, fluorescence; P9WHJ3; hit rate 0.75% among 290,000; in the data active = inhibition above about 30%
Target sequence (P9WHJ3 whole entry, looked up): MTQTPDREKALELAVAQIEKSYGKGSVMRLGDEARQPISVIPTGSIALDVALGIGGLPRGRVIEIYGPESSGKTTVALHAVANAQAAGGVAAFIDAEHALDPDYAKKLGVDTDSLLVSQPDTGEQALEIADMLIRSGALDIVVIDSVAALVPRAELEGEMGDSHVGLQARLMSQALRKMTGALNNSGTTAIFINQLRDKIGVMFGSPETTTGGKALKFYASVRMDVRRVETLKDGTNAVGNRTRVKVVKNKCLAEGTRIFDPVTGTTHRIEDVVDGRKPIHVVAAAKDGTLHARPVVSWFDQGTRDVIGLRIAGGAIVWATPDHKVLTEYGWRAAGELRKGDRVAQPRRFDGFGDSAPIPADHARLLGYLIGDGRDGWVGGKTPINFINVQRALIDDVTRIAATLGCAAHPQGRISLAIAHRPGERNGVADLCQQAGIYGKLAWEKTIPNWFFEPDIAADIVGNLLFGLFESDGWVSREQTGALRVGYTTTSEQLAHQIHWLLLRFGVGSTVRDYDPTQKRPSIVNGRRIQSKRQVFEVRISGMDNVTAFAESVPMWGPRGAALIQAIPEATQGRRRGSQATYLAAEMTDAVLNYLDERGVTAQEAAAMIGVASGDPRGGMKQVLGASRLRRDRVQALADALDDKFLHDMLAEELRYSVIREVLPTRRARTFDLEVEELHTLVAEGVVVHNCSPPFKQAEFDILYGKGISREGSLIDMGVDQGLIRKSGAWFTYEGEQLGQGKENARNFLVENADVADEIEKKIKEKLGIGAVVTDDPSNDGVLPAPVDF
TcdB GH inh – blocks C. difficile toxin B glycohydrolase activity; hit rate 0.24% among 350,000; AID 652162; P18177; inhibition, % at 9.99 µM; TcdB glycohydrolase enzymatic assay, plate reader; in the data active = inhibition above about 10%
Rv3671c protease – Rv3671c (M. tuberculosis) protease inhibition. P9WHR9. inhibition, % at 5.96 µM. hit rate 0.048% among 320,000; in the data active = inhibition above about 38%;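 note: extracellular domain of Rv3671c used as enzyme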
A number is an active result; i = inactive; nt = no result shown. In the library only some 0.97% were active in any assay of this set; here they are far more common.

SMILES	Mtb UGM inh	BioA inh	FadD28 binding	RecA intein inh	TcdB GH inh	Rv3671c protease
CCOc1ccc(NC(=O)C2C(C(=O)O)C3(Cl)C(Cl)=C(Cl)C2(Cl)C3(Cl)Cl)cc1 (stereo unspecified)	i	nt	21	i	i	i
COc1ccc(CCNc2oc(-c3ccc(OC)c(OC)c3)nc2C#N)cc1	i	i	12.3	i	nt	i
O=C(c1ccc2c(c1)N(Cc1ccccc1)C(=O)c1ccccc1S2)N1CCCC1	i	i	i	i	34	i
Cc1cc(C(=O)c2ccccc2)c(NC(=O)CN2CCOCC2)s1	i	nt	i	i	nt	i
Cc1nc(SCC(=O)N2CCNC2=O)c(C#N)c(C)c1C	nt	i	i	nt	12.7	nt
Cn1cnc([N+](=O)[O-])c1NC(C)(C)C	i	i	i	i	nt	i
NC(=O)c1ccc(NC(=O)CSc2nnc(C3CC3)n2C2CC2)cc1	i	i	i	nt	12.1	i
Cc1cccn2c(=S)[nH]nc12	nt	i	i	nt	16.2	nt
COc1ccccc1/C=N/NC(=O)CC(=O)NCc1ccccc1	i	i	i	i	11	i
C[C@H](CO)N1C[C@H](C)[C@H](CN(C)Cc2ccccc2)Oc2cc(-c3ccccc3)ccc2S1(=O)=O	nt	i	nt	nt	nt	nt
COc1ccc(N2C(=O)NC(=O)/C(=C/c3ccc([N+](=O)[O-])s3)C2=O)cc1	i	i	35	i	i	i
C[C@@H]1CN([C@@H](C)CO)C(=O)c2cc(NC(=O)C3CCCCC3)ccc2O[C@H]1CN(C)Cc1ccc(-c2ccccc2)cc1	nt	i	nt	nt	i	nt
CC(C)c1ccc(NS(=O)(=O)c2cccc3cccnc23)cc1	i	i	i	i	i	i
O=c1c2ccccc2nc2n1CCS2(=O)=O	i	i	i	39.2	i	i
c1ccc2[nH]c(-c3ccc4c(c3)OCO4)nc2c1	i	i	i	i	11	i
CCCSC1=N/C(=C\c2ccc([N+](=O)[O-])o2)C(=O)S1	nt	i	12	nt	i	nt
COc1ccccc1N1C(=O)NC(=O)/C(=C/c2ccc([N+](=O)[O-])s2)C1=O	i	nt	nt	i	i	i
O=C(C[C@@H]1C[C@H]2c3cc(NC(=O)Nc4ccccc4)ccc3O[C@H]2[C@H](CO)O1)NCc1ccccc1	nt	i	nt	nt	12	nt
C[C@@H]1CN([C@@H](C)CO)C(=O)c2c(c3ccccc3n2C)-c2ccccc2CO[C@@H]1CN(C)C	nt	i	nt	nt	19.8	nt
O=Nc1c(O)c2ccccc2c2ccccc12	i	i	i	41.5	i	i
Cc1ccc(N2NC(=O)/C(=C/c3ccc(-c4ccc(Cl)c(C(=O)O)c4)o3)C2=O)cc1	i	i	i	i	i	i
C[C@@H]1CN([C@H](C)CO)C(=O)Cc2cc(NC(=O)C3CC3)ccc2O[C@H]1CN(C)C(=O)Nc1ccc(F)cc1	nt	i	nt	nt	i	nt
Cc1ccc(C(=O)Nn2c(O)c(C=C3N=c4ccccc4=N3)sc2=S)cc1	i	i	i	i	nt	i
CC(=O)Nc1ccc2c(c1)C(=O)N(C)[C@@H]1CC[C@@H](CC(=O)NCC3CC3)O[C@@H]1CO2	nt	i	nt	nt	i	nt
COc1cccc(NC(=O)Nc2ccncc2)c1	i	nt	i	nt	nt	i
SMILES	Mtb UGM inh	BioA inh	FadD28 binding	RecA intein inh	TcdB GH inh	Rv3671c protease
COC(=O)/C(=C1/Oc2ccc(C(C)(C)C)cc2S1)C(F)(F)F	i	nt	i	nt	i	i
CC1=CC(=Nc2c(C)n(C)n(-c3ccccc3)c2=O)C=C(C)C1=O	i	i	i	i	i	i
CCCNC(=O)N1CCC2(CC1)CN(C(=O)NC(C)C)[C@@H](CO)c1c2c2ccc(OC)cc2n1C	nt	nt	nt	nt	i	nt
O=C(CN1C(=O)/C(=C2/SC(=S)N(CCS(=O)(=O)O)C2=O)c2ccccc21)Nc1cccc(C(F)(F)F)c1	i	i	i	nt	i	i
CCCn1c(=O)[nH]c(=O)c2c1nc(-c1ccccc1OC(F)F)n2CCOC	i	i	i	i	nt	i
CN(C)C(=O)c1ccc(-c2ccc([C@H]3[C@@H](CO)N4CCCCN(C(=O)C5CCC5)C[C@@H]34)cc2)cc1	nt	i	nt	nt	i	nt
CCCNC(=O)C[C@H]1CC[C@@H]2[C@@H](COc3ccc(NC(=O)c4ccc5c(c4)OCO5)cc3C(=O)N2C)O1	nt	i	nt	nt	11.6	nt
FC(F)(F)c1nnc(-c2ccccc2)nc1Sc1ccc(Cl)cc1	i	i	i	i	nt	i
COCCNC(=O)c1cc2c(c(-c3cccc(C#CCN(C)C)c3)n1)[C@H](CCO)N(S(=O)C(C)(C)C)C2 (stereo partly specified)	nt	i	nt	nt	10.1	nt
O=C(C[C@H]1CC[C@@H](NS(=O)(=O)c2ccc(F)cc2)[C@@H](CO)O1)NCc1ccccc1F	nt	nt	nt	nt	i	nt
COc1ccc(C)cc1NC(=O)c1cccc(C(=O)Nc2cc(C)ccc2OC)c1	i	i	i	i	i	i
CN1CCN(C(=O)C[C@H]2C[C@H]3c4cc(NC(=O)c5ccc6c(c5)OCO6)ccc4O[C@H]3[C@H](CO)O2)CC1	nt	i	nt	nt	i	nt
CCCNC(=O)C[C@@H]1C[C@@H]2c3cc(NC(=O)CC4CC4)ccc3O[C@@H]2[C@@H](CO)O1	nt	i	nt	nt	i	nt
O=C(N/N=C/c1c(O)n(Cc2ccc(F)cc2)c(=O)[nH]c1=O)c1ccccc1O	i	i	18.5	31.6	i	i
COc1cc(NC(=O)CCc2nnc3ccc(N4CCC(C)CC4)nn23)cc(OC)c1	i	i	i	i	10	i
CC(=O)O/N=C1\C(=O)N(Cc2ccc(C)cc2)c2ccccc21	nt	nt	i	nt	i	nt
COc1cc(/C=C(\C#N)c2nc3ccc(C)cc3[nH]2)c([N+](=O)[O-])cc1OC	i	i	i	i	nt	i
CCNC(=O)C[C@H]1CC[C@H]2[C@@H](COc3ccc(NC(C)=O)cc3C(=O)N2C)O1	nt	i	nt	nt	i	nt
COCC(=O)N1CC2(C1)[C@H](c1ccc(-c3cccc(C)c3)cc1)[C@H](CO)N2C(=O)C1CC1	nt	nt	nt	nt	i	nt
O=C(C[C@H]1CC[C@@H]2[C@H](COC[C@@H](O)CN2C(=O)c2ccccn2)O1)NC1CCC1	nt	i	nt	nt	15.1	nt
O=C(NC(=S)Nc1ccc(O)cc1)c1cncc(Br)c1	i	nt	i	i	15	i
O=C(OCn1ncc(Br)c(Br)c1=O)c1c(F)cccc1F	i	nt	nt	53	nt	i
CCCCCCCCCCCCCCCC[n+]1ccc(C(N)=O)cc1	i	i	22.5	nt	nt	i
O=C(C[C@H]1C[C@@H]2c3cc(NC(=O)c4ccc5c(c4)OCO5)ccc3O[C@@H]2[C@@H](CO)O1)NCc1cccc(F)c1	nt	i	nt	nt	20	nt
Cc1onc(-c2ccccc2)c1C(=O)N/N=C/c1cn(C)c2ccccc12	i	i	i	i	13	i
CO[C@@H]1CN(C)C(=O)c2cc(NC(=O)C3CCOCC3)ccc2OC[C@@H](C)N(S(=O)(=O)c2ccc(Cl)cc2)C[C@H]1C	nt	i	nt	nt	i	nt
O=C1COc2ccc(C(=O)CCl)cc2N1	i	i	i	32	i	i
COc1cccc(NC(=O)CN(C)C(=O)c2cc3c(s2)CCCCC3)c1	i	i	13	nt	i	i

Assay outcomes (PubChem)
